The source of these data is PubChem BioAssay (NCATS).

The nature of assay [1]: Quantitative High-Throughput drug screen in 47 multiple myeloma cell lines against the NCATS MIPE library collection: KMS34_JCRB cell viability assay (AID 1918985). Also: nearly all actives have a fitted effect of over 40% in size. The gist of the method: (§1)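 Myeloma cells (500/well) treated with MIPE 4.0 compounds for 48 h at 37 °C, 5% CO2. Viability read as ATP via CellTiter-Glo luminescence after 5 min at RT; DMSO-only wells = 100%, media-only = 0% viability.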

Assay [2] in a line: Quantitative High-Throughput drug screen in 47 multiple myeloma cell lines against the NCATS MIPE library collection: OCIMY5_PLB cell viability assay (AID 1918988). Also: nearly all actives have a fitted effect of over 65% in size. Summed up: as §1
Assay [3] in a line: Quantitative High-Throughput drug screen in 47 multiple myeloma cell lines against the NCATS MIPE library collection: OPM1_PLB cell viability assay (AID 1918989). Also: nearly all actives have a fitted effect of over 40% in size. The gist of the method:
as §1

Assay [4] can be described thus: Quantitative High-Throughput drug screen in 47 multiple myeloma cell lines against the NCATS MIPE library collection: SKMM1_PLB cell viability assay (AID 1919863). Also: nearly all actives have a fitted effect of over 35% in size. As to conditions: SKMM1 myeloma viability, CellTiter-Glo ATP, 48 h; viability: stronger effect = lower value. Summed up: as §1
Assay [5] in a line: Quantitative High-Throughput drug screen in 47 multiple myeloma cell lines against the NCATS MIPE library collection: XG1_PLB cell viability assay (AID 1919866). Also: nearly all actives have a fitted effect of over 35% in size. The gist of the method: as §1
Assay [6] is described as follows: Quantitative High-Throughput drug screen in 47 multiple myeloma cell lines against the NCATS MIPE library collection: VP6_DJ cell viability assay (AID 1919867). Also: nearly all actives have a fitted effect of over 40% in size. The gist of the method: as §1
The nature of assay [7]: Quantitative High-Throughput drug screen in 47 multiple myeloma cell lines against the NCATS MIPE library collection: UTMC2_PLB cell viability assay (AID 1919868). Also: nearly all actives have a fitted effect of over 55% in size. To be noted: CellTiter-Glo ATP luminescence, 48 h; viability (% of DMSO control): at 45.8 µM (top of the series) unless noted. Summed up:
as §1
In general terms: ATP-based viability assays read luminescence as a measure of living cells.

The nature of assay [8]: Quantitative High-Throughput drug screen in 47 multiple myeloma cell lines against the NCATS MIPE library collection: XG6_PLB cell viability assay (AID 1919865). Also: nearly all actives have a fitted effect of over 40% in size. Summed up: as §1
Assay [9] in a line: Quantitative High-Throughput drug screen in 47 multiple myeloma cell lines against the NCATS MIPE library collection: U266_ATCC cell viability assay (AID 1919864). Also: nearly all actives have a fitted effect of over 35% in size. Summed up:
as §1

Assay [10] is described as follows: Quantitative High-Throughput drug screen in 47 multiple myeloma cell lines against the NCATS MIPE library collection: OCIMY7_PLB cell viability assay (AID 1918987). Also: nearly all actives have a fitted effect of over 65% in size. The gist of the method:
as §1

Inconclusive results are not listed. Values without a mark were called inactive. Active and inactive are the calls of the source. Calls follow the shape of the dose curve; as a rule, active = well fitted cell-killing curve with a large enough effect; inconclusive = small, poorly fitted or top-dose-only effect, or effect the other way; inactive = no such curve, though single readings can be large or run the other way.
Potency is read from the fitted curve at half-maximal effect.

With `C=CCn1c(=O)c2cnc(Nc3ccc(N4CCN(C)CC4)cc3)nc2n1-c1cccc(C(C)(C)O)n1`, the Potency in assay [1] was 0.0148 µM (active); in [2] it was 0.332 µM (active); in assay [3], 0.59 µM (active); in assay [4] it was 0.469 µM (active); in [5], 0.166 µM (active); in [6], 0.372 µM (active). Also, the Potency in assay [7] is 0.148 µM (active).

As for `CC(=O)OCCN1C(=O)c2c(C)nc3ccc(S(=O)(=O)N4CCOCC4)cc3c2C1=O`, the Potency result in assay [1], in [2], in [3], in [8] and in assay [5] was “inactive” each time.

Regarding `COc1c(N2C[C@@H]3CCCN[C@H]3C2)c(F)cc2c(=O)c(C(=O)O)cn(C3CC3)c12`, the Potency in assay [1] is 9.35 µM (active). In addition, the Potency result in [3] and in assay [9] was “inactive” in each case.

For `C[C@@H](Oc1cc(-n2cnc3ccc(CN4CCN(C)CC4)cc32)sc1C(N)=O)c1ccccc1C(F)(F)F`, the Potency was 0.0418 µM (active) in assay [1]; 0.0469 µM (active) in [2]; 16.6 µM (active) in assay [9]; 0.0148 µM (active) in assay [5]; 18.7 µM (active) in assay [6].

Consider `CNC(=O)c1ccc(-c2cnc3ncc(Cc4ccc5ncccc5c4)n3n2)cc1F`, for which the Potency result in assay [1], in [3], in [9] and in [6] was “inactive” each time.

For the compound `CC(C)(O)CCc1ccc(OCc2cc(-c3cccc(OC(F)F)c3)c3ncccc3c2)cc1`, the Potency result in [1] and in assay [3] was “inactive” throughout. Besides, the viability (as a rule, a read-out of living cells in per cent, often relative to untreated cells) in assay [4] is 123%. In addition, the Potency in [8] was 20.9 µM (active).

`COC(=O)c1ccc2c(C(=Nc3ccc(N(C)C(=O)CN4CCN(C)CC4)cc3)c3ccccc3)c(O)[nH]c2c1`: the Potency in assay [1] was 18.7 µM (active); in assay [2] it was 7.43 µM (active); in assay [4] it was 9.35 µM (active); in assay [9], 18.7 µM (active); in assay [7], 6.62 µM (active).

In the case of `CN(C)CCCN=c1c2ccccc2n(C)c2[nH]c(=O)n(C)c(=O)c12`, the Potency is 18.7 µM (active) in assay [1]; 6.62 µM (active) in assay [3]; 14.8 µM (active) in assay [4]; 8.33 µM (active) in assay [9]; 5.9 µM (active) in [8]; 14.8 µM (active) in [5]. For the same compound, in assay [6], the Potency was 14.8 µM (active). Also, the viability (% of DMSO control) in assay [7] was 91.5% (active).

For the compound `CC(O)C1C(=O)N2C(C(=O)O)=C(SC3CNC(C(=O)N(C)C)C3)C(C)C12` (stereo unspecified), the Potency result in assay [1], in assay [2], in assay [3], in assay [8], in [5] and in [7] was “inactive” throughout. Further, the Potency in assay [6] is 2.64 µM (active).

In the case of `CC[C@@H]1C(=O)N(C)c2cnc(Nc3ccc(C(=O)NC4CCN(C)CC4)cc3OC)nc2N1C1CCCC1`, the Potency was 0.187 µM (active) in [1]; 0.0372 µM (active) in [2]; 0.0935 µM (active) in assay [3]; 0.235 µM (active) in [4]; 23.5 µM (active) in assay [9]; 0.0083 µM (active) in assay [5]. The Potency in assay [6] was 2.96 µM (active). The Potency entry in assay [7] was “inactive”.

Consider `CC1(C)O[C@@H]2C[C@@H]3[C@H]4C[C@@H](F)C5=CC(=O)C=C[C@]5(C)[C@@]4(F)[C@@H](O)C[C@]3(C)[C@]2(C(=O)CO)O1`, for which the Potency result in assay [1], in assay [8], in assay [5] and in assay [6] was “inactive” each time. Besides, the figures for the Potency in [2] and in assay [3] were 0.0166 µM (active) and 0.0187 µM (active), respectively.

For `O=c1c2ccccc2nc2n1CCc1c-2[nH]c2ccccc12`, the Potency result in [1], in assay [9], in assay [8], in assay [6] and in [7] was “inactive” throughout. For the same compound, the Potency in assay [10] was 18.7 µM (active); in assay [4] it was 23.5 µM (active).

On to `CCCNC(=O)Nc1ccc(Oc2ncnc3cc(OC)c(OC)cc23)cc1Cl`, for which the Potency entry in [1], in assay [3], in assay [8], in [5] and in [7] was “inactive” in each case. Besides, the viability in assay [4] was 116%.

Turning to `Cc1cc(Nc2cc(NC(=O)c3c(Cl)cccc3Cl)ccn2)nc(N)n1`, the Potency in [1] is 1.18 µM (active); in assay [10], 0.59 µM (active); in assay [9] it was 6.62 µM (active); in assay [8] it was 4.69 µM (active); in assay [5], 1.18 µM (active); in [6], 1.66 µM (active). Besides, the Potency in assay [7] was 2.96 µM (active).

Take `COc1ccc(CC2SC(=O)NC2=O)cc1C(=O)NCc1ccc(C(F)(F)F)cc1` (stereo unspecified): the Potency entry in assay [1] was “inactive”. Moreover, the Potency in assay [3] was 6.62 µM (active).

As for `Cc1ccc(S(=O)(=O)Nc2cc(Cl)ccc2C(=O)Nc2nc(-c3ccccc3)cs2)cc1`, the Potency in [1] is 20.9 µM (active); in [3] it was 4.69 µM (active); in assay [4], 16.6 µM (active); in [9] it was 20.9 µM (active); in assay [6], 6.62 µM (active).

As to `Clc1cccc(-n2nnnc2NCc2ccccc2Oc2ccccn2)c1Cl`, the Potency entry in [1] and in assay [3] was “inactive” each time. For the same compound, in assay [4], the viability is 120%.

Take `CC(C)=CCCC(C)=CCCC(C)=CCSc1ccccc1C(=O)O`: the Potency in assay [1] is 1.32 µM (active); in assay [2], 1.48 µM (active); in assay [3] it was 14.8 µM (active); in assay [4], 2.64 µM (active); in [9], 0.372 µM (active); in assay [8], 4.18 µM (active). The Potency in assay [5] is 0.662 µM (active); in assay [6], 1.87 µM (active); in assay [7], 1.18 µM (active).

Consider `Cc1cn(-c2cc(NC(=O)c3ccc(C)c(Nc4nccc(-c5cccnc5)n4)c3)cc(C(F)(F)F)c2)cn1`, for which the Potency entry in [10], in assay [3], in [9], in assay [5] and in [6] was “inactive” throughout. Moreover, the Potency is 13.2 µM (active) in assay [2] and 26.4 µM (active) in assay [4].

In the case of `CS(=O)(=O)c1ccc(-c2cnc(N)c(C(=O)Nc3ccccc3)n2)cc1`, the Potency is 1.66 µM (active) in assay [10], 2.64 µM (active) in assay [2] and 10.5 µM (active) in [3]. Besides, the Potency result in assay [6] was “inactive”.

On to `CC(C)(C)NC(=O)[C@H]1CN(Cc2cccnc2)CCN1C[C@@H](O)C[C@@H](Cc1ccccc1)C(=O)N[C@H]1c2ccccc2C[C@H]1O`, for which the Potency in assay [10] is 10.5 µM (active); in assay [2], 26.4 µM (active); in assay [3], 11.8 µM (active); in assay [4], 18.7 µM (active); in assay [8], 23.5 µM (active); in assay [5], 2.96 µM (active). Besides, in assay [6], the Potency was 7.43 µM (active).

Regarding `COc1cc(C(=O)NS(=O)(=O)c2ccccc2C)ccc1Cc1cn(C)c2ccc(NC(=O)OC3CCCC3)cc12`, the Potency in [10] was 14.8 µM (active); in assay [2], 18.7 µM (active); in assay [3] it was 7.43 µM (active); in assay [4] it was 18.7 µM (active); in assay [9] it was 18.7 µM (active); in assay [6] it was 16.6 µM (active).

Consider `Cc1cn2c(-c3cn[nH]c3)cnc2c(Nc2ccc(C(=O)N3CCNCC3)cc2F)n1`, for which the Potency was 10.5 µM (active) in [10]; 20.9 µM (active) in [2]; 18.7 µM (active) in assay [4]; 13.2 µM (active) in assay [9]; 2.96 µM (active) in assay [8]; 8.33 µM (active) in assay [6].

Regarding `Cc1cc(Nc2cc(CN3CCOCC3)c3nc(C)c(Cc4ccc(Cl)cc4F)n3n2)n[nH]1`, the Potency in assay [10] was 2.64 µM (active); in assay [2] it was 3.32 µM (active); in assay [3] it was 16.6 µM (active); in assay [4], 16.6 µM (active); in assay [9], 20.9 µM (active); in assay [8], 13.2 µM (active). Moreover, the Potency in [5] is 0.833 µM (active); in [6] it was 13.2 µM (active); in assay [7], 2.35 µM (active).

`CCCCN1CCC(CNC(=O)c2c3n(c4ccccc24)CCCO3)CC1`: the Potency was 3.72 µM (active) in assay [10]; 3.32 µM (active) in [2]; 23.5 µM (active) in [3]; 4.69 µM (active) in [9]; 0.833 µM (active) in assay [8]; 10.5 µM (active) in [6].

For `Cn1c2cc(S(C)=O)sc2c2cnn(Cc3cccc(N)c3)c(=O)c21` (stereo unspecified), the Potency result in [1], in [9], in [8] and in [5] was “inactive” each time. Besides, the viability in assay [4] is 114%.
